Consider ten compounds from PubChem BioAssay (NCATS).

Inconclusive results are not listed. Activity calls are given as the source filed them. Unless noted, calls follow the shape of the dose curve; as a rule, active = well fitted curve in the direction sought with a large enough effect; inconclusive = small, poorly fitted or top-dose-only effect, or another doubt; inactive = no such curve, though single readings can be large; an effect the other way counts as inactive or inconclusive.

Test [1] in a line: Quantitative High-Throughput drug screen in 47 multiple myeloma cell lines against the NCATS MIPE library collection: KMS28BM_JCRB cell viability assay (AID 1919874). Also: nearly all actives have a fitted effect of over 35% in size. Also: potency is read from the fitted curve at half-maximal effect. In outline: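 MIPE 4.0 approved/investigational drugs; 500 cells/well; 48 h 37 °C humidified 5% CO2; CTG luminescence readout; DMSO = 100%, media = 0% viability.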
Test [2] is described as follows: qHTS drug screen for cell cycle checkpoint inhibitors in PARPi-resistant BRCA-mutant ovarian cancer cell lines. (AID 1963452; calls by dose curve). The following applies: PEO1/OlaR viability, CellTiter-Glo luminescence, 96 h, stronger effect = lower value. Put shortly:
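PEO1, PEO4 and PEO1/OlaR ovarian cancer cells, 600 per well, exposed 96 h at 37C to a dilution series. Viability read by CellTiter-Glo luminescence, normalized to DMSO and empty wells; activity summarized as Z-AUC.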
On the technique in general: qHTS replaces the single test concentration by a dilution series.

Test [3] is described as follows: qHTS for identification of novel therapeutic agents for treatment of microphthalmiaassociated transcription factor (MiT) renal cell carcinoma (RCC) (AID 1963991; calls by dose curve; also: potency is read from the fitted curve at half-maximal effect). The conditions noted are these: CellTiter-Glo, 48 h; for Potency: active = Z-AUC below -0.8 in all three lines; for z-score: stronger effect = lower value. In outline: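 Three TFE3-fusion RCC lines (UOK109, UOK124, UOK145), 500 cells/well in complete medium, were treated with MIPE 4.0 compounds for 48 hours at 37 C. Viability was by CellTiter-Glo luminescence, normalized to DMSO (100%) and empty wells (0%); curves fitted over 11 concentrations.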

Test [4] can be described thus: qHTS profiling for inhibitors of Plasmodium falciparum proliferation (AID 504749).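 Also: 0% = DMSO vehicle and full inhibition = artemisinin control; nearly all actives have a fitted effect of over 60% in size.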 The conditions noted are these: P. falciparum in erythrocytes, SYBR Green DNA, 72 h, at 12.8 µM (top of the series). In outline:
(§1)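 Parasite proliferation within erythrocytes, 72 h exposure. Endpoint: SYBR Green I fluorescence after overnight lysis at room temperature. Controls: 0.29 uM artemisinin, DMSO.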

The test system of the next test is 3D7. The description is as above. The conditions noted are these: P. falciparum in erythrocytes, SYBR Green DNA, 72 h; series mostly up to 28.7 µM. In outline: as §1
Another test relates to 7G8. The description is as above. The conditions noted are these: P. falciparum in erythrocytes, SYBR Green DNA, 72 h; series mostly up to 28.7 µM. Put shortly:
as §1

The next test relates to AA1029. Described as above. The following applies: P. falciparum in erythrocytes, SYBR Green DNA, 72 h; series mostly up to 28.7 µM. In outline: as §1
Another test has as its system AS120. The description is as above. The following applies: P. falciparum in erythrocytes, SYBR Green DNA, 72 h; series mostly up to 28.7 µM. Put shortly:
as §1

The next test deals with ATS189. Described as above. The following applies: P. falciparum in erythrocytes, SYBR Green DNA, 72 h; series mostly up to 28.7 µM. Put shortly:
as §1

Where [5] appears, read: measured here: PEO1 parental Z-AUC.
Where [6] appears, read: TFE3-RCC UOK109 viability, measured here: UOK109 Z-AUC.
Where [7] appears, read: TFE3-RCC viability, measured here: UOK124 Z-AUC.
The mark [8] stands for this setting: TFE3-RCC viability, measured here: UOK145 Z-AUC.

Consider `C=CC(=O)Nc1ccc2ncnc(Nc3ccc(OCc4cccc(F)c4)c(Cl)c3)c2c1`, for which the Potency in test [1] is 132 nM (active); in [3] (TFE3-RCC UOK109 viability), 590 nM (active). The Z-AUC in test [2] is -0.749 (inactive); in test [2] (setting [5]), -1.48; in test [2] (measured here: PEO4 Z-AUC), -1.57. Moreover, the z-score in test [3] (setting [6]) is -2.47; in test [3] (setting [7]), -3.02; in test [3] (setting [8]), -1.72.

Regarding `Cc1cc(Nc2ncc3c(n2)N(C)C(=O)N(c2cc(NC(=O)c4cccc(C(F)(F)F)c4)ccc2C)C3)n(C)n1`, the figures for the Potency in [1] and in test [3] (TFE3-RCC UOK109 viability) were 3320 nM (active) and 264 nM (active), respectively. In addition, the results for the Z-AUC in test [2], in test [2] (setting [5]) and in test [2] (measured here: PEO4 Z-AUC) were -1.62 (inactive), -1.69 and -1.33, respectively. The values for the z-score in test [3] (setting [6]), in [3] (setting [7]) and in test [3] (setting [8]) were -1.56, -1.08 and -2.15, respectively.

In the case of `O=C1NC(O)CCN1[C@@H]1O[C@H](CO)[C@H](O)[C@H]1O` (stereo partly drawn), the Potency entry in test [1] is “inactive”. Also, the Z-AUC is -0.827 (inactive) in test [2], -1.1 in test [2] (setting [5]) and -1.36 in test [2] (measured here: PEO4 Z-AUC). The values for the z-score in [3] (setting [6]), in [3] (setting [7]) and in test [3] (setting [8]) were 0.896, 0.732 and 0.58, respectively.

`Nc1nc2c(c(=O)[nH]1)N(C=O)[C@H](CNc1ccc(C(=O)N[C@@H](CCC(=O)O)C(=O)O)cc1)CN2`: the Potency result (in [1]; in the test on 3D7; in the test with 7G8; in the test on AA1029; in the test on AS120; in the test on ATS189) was “inactive” throughout. Moreover, the figures for the Z-AUC in test [2], in [2] (setting [5]) and in [2] (measured here: PEO4 Z-AUC) were 1.12 (inactive), 1.3 and 1.01, respectively. In addition, the activity, negative = inhibition was 9.3% (inactive) in test [4] (parasite line A) and 7.79% (inactive) in [4] (parasite line B).

Take `CCCCCCCCCCCCc1ccc(S(=O)(=O)Nc2nncs2)cc1`: the Potency entry in test [1] was “inactive”. The Z-AUC in test [2] is -0.392 (inactive); in [2] (setting [5]), 0.179; in test [2] (measured here: PEO4 Z-AUC), 0.202. Further, the z-score was 1.37 in test [3] (setting [6]), 2.17 in test [3] (setting [7]) and 1.03 in [3] (setting [8]).

Take `Nc1ccn(C[C@@H](CO)OCP(=O)(O)O)c(=O)n1`: the Potency entry in test [1] is “inactive”. For the same compound, the Z-AUC is -1.33 (inactive) in test [2], -0.089 in test [2] (setting [5]) and -0.602 in test [2] (measured here: PEO4 Z-AUC). Moreover, the z-score in [3] (setting [6]) came to 1.6; in test [3] (setting [7]), 1.03; in [3] (setting [8]), 1.52.

As for `OC[C@H]1OC(O)C[C@@H](O)[C@H]1O` (stereo partly drawn), the Potency entry in [1] was “inactive”. Moreover, the Z-AUC in [2] is -0.67 (inactive); in test [2] (setting [5]), -0.645; in test [2] (measured here: PEO4 Z-AUC), -0.88. Further, the z-score in test [3] (setting [6]) was 1.34; in test [3] (setting [7]), 0.406; in test [3] (setting [8]) it was -0.0329.

For the compound `C=C[C@@H]1CN2CCC1C[C@H]2[C@H](O)c1ccnc2ccc(OC)cc12` (stereo partly drawn), in test [1], the Potency result was “inactive”. Moreover, the Z-AUC is -0.116 (inactive) in test [2], 0.594 in test [2] (setting [5]) and 0.97 in [2] (measured here: PEO4 Z-AUC). Also, the z-score is 0.232 in [3] (setting [6]), 0.335 in [3] (setting [7]) and 0.288 in test [3] (setting [8]).

On to `Cn1cc(C[C@@H](N)C(=O)O)c2ccccc21`, for which the Potency entry in test [1] was “inactive”. In addition, the Z-AUC in [2] was 0.11 (inactive); in test [2] (setting [5]), 1.01; in test [2] (measured here: PEO4 Z-AUC), 0.769. Also, the z-score was 1.28 in test [3] (setting [6]), 1.02 in test [3] (setting [7]) and 1.04 in [3] (setting [8]).

Consider `COc1cc2c(cc1OC)[C@@H]1C(=O)c3ccc4c(c3O[C@@H]1CO2)C=CC(C)(C)O4`, for which, in test [1], the Potency is 5900 nM (active). Besides, the Z-AUC in [2] was -0.868 (inactive); in test [2] (setting [5]), -1.79; in test [2] (measured here: PEO4 Z-AUC), -1.41.
